# In PubChem BioAssay AID504333 (National Center for Advancing Translational Sciences (NCATS), 2011):
# Out of some 360,000 compounds screened, about 16,000 (4.4%) were called active. Roughly 9% stayed inconclusive and do not appear here. The entries come from a sample that favours actives as a whole. Values without a mark were called inactive. Calls follow the shape of the dose curve; as a rule, active = well fitted inhibition curve with a large enough effect; inconclusive = small, poorly fitted or top-dose-only effect; inactive = no such curve, though single readings can be large or run the other way.
# Target: Bromodomain adjacent to zinc finger domain protein 2B (Homo sapiens) (UniProt Q9UIF8)
# Assay: qHTS Assay for Inhibitors of BAZ2B; also: nearly all actives have a fitted effect of over 60% in size
# Conditions: AlphaScreen BAZ2B-H3K14Ac peptide displacement; series mostly up to 114 µM; activity change, negative = inhibition: at the top concentration
# Procedure, shortened: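 Multi-concentration screen (max 110 uM) measuring displacement of acetylated histone H3 peptide from BAZ2B by AlphaScreen, using 50 nM protein, 50 nM peptide and 10 ug/mL streptavidin donor plus Ni-chelate acceptor beads.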
# % is scaled to controls: 0 for no effect and ±100 for the full control effect; potency is read from the fitted curve at half-maximal effect.
# Sequence of Bromodomain adjacent to zinc finger domain protein 2B (Homo sapiens) (Q9UIF8 whole entry, looked up, the tested form may be a part): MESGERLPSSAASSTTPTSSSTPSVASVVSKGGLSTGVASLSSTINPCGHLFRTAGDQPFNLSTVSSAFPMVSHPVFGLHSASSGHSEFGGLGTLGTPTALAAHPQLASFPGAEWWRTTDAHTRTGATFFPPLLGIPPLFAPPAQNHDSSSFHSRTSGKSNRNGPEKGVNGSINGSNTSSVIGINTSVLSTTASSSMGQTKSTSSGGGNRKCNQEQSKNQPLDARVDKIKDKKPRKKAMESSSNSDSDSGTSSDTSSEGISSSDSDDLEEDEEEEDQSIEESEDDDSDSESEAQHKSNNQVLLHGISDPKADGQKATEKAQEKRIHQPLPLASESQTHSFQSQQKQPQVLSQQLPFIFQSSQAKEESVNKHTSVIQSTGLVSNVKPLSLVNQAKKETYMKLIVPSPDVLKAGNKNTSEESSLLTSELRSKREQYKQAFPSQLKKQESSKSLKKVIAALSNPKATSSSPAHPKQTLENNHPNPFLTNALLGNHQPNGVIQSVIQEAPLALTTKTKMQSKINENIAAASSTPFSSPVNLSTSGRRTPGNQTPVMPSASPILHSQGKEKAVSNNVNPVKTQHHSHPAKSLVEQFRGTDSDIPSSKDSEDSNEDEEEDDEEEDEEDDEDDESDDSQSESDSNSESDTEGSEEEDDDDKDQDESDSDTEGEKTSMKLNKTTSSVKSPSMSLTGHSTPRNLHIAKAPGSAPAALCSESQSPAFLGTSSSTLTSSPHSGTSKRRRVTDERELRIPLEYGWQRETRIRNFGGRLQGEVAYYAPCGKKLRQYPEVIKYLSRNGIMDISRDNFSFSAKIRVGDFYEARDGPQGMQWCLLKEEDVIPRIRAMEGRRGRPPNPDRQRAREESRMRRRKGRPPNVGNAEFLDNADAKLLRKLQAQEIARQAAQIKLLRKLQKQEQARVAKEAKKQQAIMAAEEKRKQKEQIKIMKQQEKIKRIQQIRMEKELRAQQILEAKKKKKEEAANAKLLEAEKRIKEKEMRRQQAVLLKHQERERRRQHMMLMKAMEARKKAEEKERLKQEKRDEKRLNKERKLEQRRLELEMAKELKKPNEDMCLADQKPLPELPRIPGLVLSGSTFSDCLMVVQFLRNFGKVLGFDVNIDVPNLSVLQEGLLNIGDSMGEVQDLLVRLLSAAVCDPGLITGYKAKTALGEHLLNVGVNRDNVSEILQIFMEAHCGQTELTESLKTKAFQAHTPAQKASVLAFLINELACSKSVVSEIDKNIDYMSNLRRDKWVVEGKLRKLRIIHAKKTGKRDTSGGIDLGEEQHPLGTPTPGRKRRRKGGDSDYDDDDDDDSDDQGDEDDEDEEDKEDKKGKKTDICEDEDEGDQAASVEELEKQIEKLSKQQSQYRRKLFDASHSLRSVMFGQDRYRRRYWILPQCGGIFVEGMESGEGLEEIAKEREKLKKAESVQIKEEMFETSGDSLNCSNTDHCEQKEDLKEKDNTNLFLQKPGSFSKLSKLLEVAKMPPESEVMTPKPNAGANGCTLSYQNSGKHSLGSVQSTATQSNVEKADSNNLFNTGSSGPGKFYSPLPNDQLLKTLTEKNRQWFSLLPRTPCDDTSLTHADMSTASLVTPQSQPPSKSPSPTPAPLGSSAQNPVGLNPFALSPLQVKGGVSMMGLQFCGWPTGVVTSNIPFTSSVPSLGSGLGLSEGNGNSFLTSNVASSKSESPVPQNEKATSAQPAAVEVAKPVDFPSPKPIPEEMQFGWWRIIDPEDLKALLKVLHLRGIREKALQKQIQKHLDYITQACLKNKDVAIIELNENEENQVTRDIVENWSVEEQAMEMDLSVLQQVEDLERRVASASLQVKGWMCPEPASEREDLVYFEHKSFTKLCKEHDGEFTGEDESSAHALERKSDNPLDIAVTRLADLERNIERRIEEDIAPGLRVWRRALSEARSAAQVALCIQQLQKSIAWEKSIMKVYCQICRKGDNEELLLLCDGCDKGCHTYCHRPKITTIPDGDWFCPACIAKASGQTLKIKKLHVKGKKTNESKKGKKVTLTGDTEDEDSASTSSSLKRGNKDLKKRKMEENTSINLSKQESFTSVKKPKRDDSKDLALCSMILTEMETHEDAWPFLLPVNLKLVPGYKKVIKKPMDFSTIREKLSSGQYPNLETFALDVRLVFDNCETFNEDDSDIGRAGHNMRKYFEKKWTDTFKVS
SMILES,"activity change, negative = inhibition",Potency
CC1CN(C(=O)N2CCC(C(=O)NCc3cccs3)CC2)c2ccccc2O1 (centres undefined),-1.78%,
O=C(Cn1c(=O)n(-c2ccc(F)cc2)c(=O)c2sc3ccccc3c21)NC1CCCC1,-9.41%,
Cc1ccccc1CSc1nnc(Cn2c(=O)sc3ccccc32)n1C,-2.9%,
O=C(CC1N=C2c3ccccc3N=C(SCc3ccccc3Cl)N2C1=O)NCc1ccco1 (centres undefined),,50.1 µM (active)
Cc1ccc2sc(N(Cc3cccnc3)C(=O)C3COc4ccccc4O3)nc2c1C (centres undefined),-2.8%,
CCOC(=O)c1oc2ccc(S(=O)(=O)n3nc(-c4ccccc4OC)cc3N)cc2c1C,-16%,
CC(C)CC(=O)NCC(c1ccc2c(c1)OCO2)N1CCN(c2ccc(F)cc2)CC1 (centres undefined),22.9%,
CC(=O)NCCC(=O)Nc1cc(S(=O)(=O)N2CCOCC2)ccc1N1CCOCC1,-10.5%,
CCOC(=O)N1CCc2c(sc3c2c(=O)n(Cc2ccccc2)c(=O)n3CC(=O)Nc2cccc(C)c2)C1,3.88%,
Cc1ccc(S(=O)(=O)NCC(=O)N2CCN(c3ccccn3)CC2)cc1,4.28%,
CNc1ccc(-c2nc(-c3ccco3)no2)cc1[N+](=O)[O-],2.85%,
O=C(COc1ccc(/C=N/NC(=O)c2ccc(O)cc2)cc1)Nc1ccc([N+](=O)[O-])cc1,-26.7%,
COc1cccc(C(=O)Nc2ccc(N3CCN(C(=O)c4ccco4)CC3)cc2)c1,-12.1%,
COC(=O)c1ccc(/C=N/NC(=O)C(=O)N2CCCCCC2)cc1,-12.8%,
CC(=O)N1CCCc2cc(S(=O)(=O)N3CCC(C(=O)NCc4ccc(F)cc4)CC3)ccc21,-6.68%,
Cc1ccc(S(=O)(=O)Nc2nc3ccccc3nc2N2CCc3ccccc3C2)cc1,-0.716%,
Cc1ccc(C(=O)COC(=O)C(Cc2c[nH]c3ccccc23)NC(=O)c2ccc(Br)cc2)cc1 (centres undefined),-3.33%,
CC(C)Cn1c(-c2ccc(S(=O)(=O)N3CCOCC3)cc2)csc1=Nc1cc(Cl)ccc1Cl,-37.6%,
Cc1cc(=O)n(CC(=O)Nc2cccc([N+](=O)[O-])c2)c(-n2nc(C)cc2C)n1,-21.5%,
Cc1cc2c(cc1C)C(c1cccc(OC(C)C)c1)CC(=O)N2 (centres undefined),-1.89%,
Cc1cc(NC(=O)CSc2nnc(-c3ccc(Cl)s3)o2)no1,,39.8 µM (active)
NC(=O)CSc1c[nH]c2ccccc12,7.21%,
CC(C)NC(=S)NN=C1CCCCCCCCCCC1,,35.5 µM (active)
Cc1sc2nc(CSCC(=O)Nc3c(Cl)cccc3Cl)[nH]c(=O)c2c1C,9.3%,
COc1cccc(NC(=O)C2C(c3ccccc3)C2(Cl)Cl)c1 (centres undefined),3.62%,
COc1cccc(OCCCN2CCCCCC2)c1,,56.2 µM (active)
O=C(CN1C(=O)C2C3CCC(C3)C2C1=O)Oc1ccc2ccccc2c1 (centres undefined),8.38%,
C=CS(=O)c1sc(Cl)c(N2CCOCC2)c1[N+](=O)[O-] (centres undefined),,39.8 µM (active)
COc1ccc2oc(=N)c(C(=O)Nc3ccc(Br)cc3)cc2c1,-3.61%,
